Holding throughout (conditions): concentration: 1 μM,replicates: in singlicate; n = 1
Assay [1] relates to PIP5K1A.
The test system of assay [2] is PIP5K1C.
Assay [3] has as its system PIP5K2B.
Assay [4] deals with T1, PIP5K2C.
T1 construct: gene PIP4K2C

Assay [5] relates to T2, PKAC-alpha.
T2 construct: gene PRKACA

Assay [6] concerns T3, PKAC-beta.
T3 construct: gene PRKACB

Assay [7] relates to PKMYT1.
The subject of assay [8] is PKN1.
Assay [9] concerns PKN2.
In assay [10] the test system is PLK1.
Assay [11] relates to PLK2.
Assay [12] has as its system PLK3.
For assay [13], the system named is PLK4.
Assay [14] deals with PRKCD.
Assay [15] has as its system PRKCE.
Assay [16] deals with PRKCH.
For assay [17], the system named is PRKCI.
The test system of assay [18] is PRKCQ.
The test system of assay [19] is PRKD1.
Assay [20] concerns PRKD2.
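Note: KINOMEscan kinase panel screen.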

Regarding `COC(=O)c1cccc(NC(=O)NC2CCN(c3ccnc(Nc4cc(OC)c(OC)c(OC)c4)n3)C2)c1` (stereo not shown) [GSK1379767], the “%Inh” value in assay [1] amounted to 22%; in assay [2], 64%; in assay [3] it was 10%; in assay [4], 90.7%; in assay [5], 0%; in assay [6], 0%. Further, the “%Inh” value in [7] is reported as 6%; in [8], 7%; in assay [9], 0%; in assay [10] it was 8%; in [11] it was 0%; in assay [12] it was 0%. The “%Inh” value in assay [13] is listed as 38%; in [14], 0%; in [15] it was 18%; in assay [16] it was 7%; in assay [17], 19%; in [18], 0%. Further, the entries for the “%Inh” value in [19] and in assay [20] were 0% and 5%, respectively.

Regarding `CC(=O)Nc1ccc(-c2cc3ncnc(SCC(=O)O)c3s2)cc1`, the “%Inh” value in assay [1] was 0%; in assay [2] it was 70%; in [3] it was 0%; in assay [4], 46%; in assay [5], 0%; in [6], 0%. The “%Inh” value in assay [7] was 25%; in [8], 12%; in [9] it was 5%; in [10] it was 0%; in [11], 15%; in [12], 7%. For the same compound, the “%Inh” value in assay [13] was determined as 47%; in [14] it was 22%; in assay [15], 10%; in [16] it was 1%; in [17], 0%; in [18], 18%. Moreover, the “%Inh” value in assay [19] amounted to 22%; in assay [20], 0%.

With `CNC(=O)c1ccccc1Nc1nc(Nc2cccc(CS(C)(=O)=O)c2)ncc1C.O=CO` [GSK1520489], the “%Inh” value is listed as 55% in assay [1]; 52% in assay [2]; 84% in assay [3]; 79% in assay [4]; 11% in assay [5]; 28% in assay [6]. For the same compound, the “%Inh” value in assay [7] was found to be 84%; in assay [8], 56%; in [9], 2%; in [10] it was 97.9%; in assay [11], 68%; in assay [12] it was 17%. The “%Inh” value in [13] turned out to be 100%; in assay [14] it was 13%; in assay [15] it was 77%; in assay [16], 0%; in assay [17], 17%; in [18], 42%. Further, the figures for the “%Inh” value in assay [19] and in assay [20] were 0% and 6%, respectively.

As to `Cc1ccc(CC(=O)N2CCc3cc(-c4cn(C)c5ncnc(N)c45)ccc32)cc1` [GSK2634758], the “%Inh” value in assay [1] was determined as 33%; in [2] it was 57%; in assay [3] it was 32%; in assay [4], 17%; in [5], 0%; in assay [6], 0%. Moreover, the “%Inh” value in assay [7] is on record as 4%; in assay [8] it was 0%; in [9], 16%; in assay [10] it was 7%; in assay [11], 2%; in assay [12] it was 0%. In addition, the “%Inh” value was found to be 0% in assay [13]; 15% in [14]; 15% in assay [15]; 35% in assay [16]; 27% in assay [17]; 33% in assay [18]. Moreover, the entries for the “%Inh” value in assay [19] and in [20] were 0% and 14%, respectively.

Consider `O=c1[nH]cc(-c2ccc(O)cc2)c2sc(-c3ccncc3)cc12` [GSK1033723], for which the “%Inh” value amounted to 0% in assay [1]; 65% in assay [2]; 19% in [3]; 27% in [4]; 0% in [5]; 0% in assay [6]. Also, the “%Inh” value in assay [7] stood at 8%; in [8], 0%; in assay [9], 0%; in [10], 13%; in assay [11], 0%; in assay [12], 0%. Further, the “%Inh” value in assay [13] is recorded as 0%; in assay [14], 0%; in assay [15], 21%; in assay [16] it was 0%; in [17], 33%; in assay [18], 19%. The “%Inh” value in assay [19] and in [20] was 0% each time.

`Cc1cccc(-c2nc(Nc3ccncc3)c3sccc3n2)n1` [GW869641]: the “%Inh” value in assay [1] is 4%; in assay [2], 61%; in [3], 3%; in assay [4], 45%; in assay [5] it was 25%; in assay [6], 38%. Moreover, the “%Inh” value in [7] is 3%; in assay [8], 1%; in assay [9], 12%; in assay [10], 33%; in assay [11] it was 20%; in assay [12], 13%. In addition, the “%Inh” value is 23% in assay [13]; 20% in assay [14]; 40% in assay [15]; 21% in assay [16]; 32% in [17]; 0% in assay [18]. Further, the “%Inh” value in [19] is 99.3%.

Consider `O=C(Nc1cccc(Oc2ccc3nccn3n2)c1)Nc1cccc(C(F)(F)F)c1`, for which the “%Inh” value in [1] is on record as 6%; in [2], 37%; in assay [3] it was 14%; in [4] it was 35%; in assay [5] it was 66%; in assay [6], 63%. For the same compound, the “%Inh” value in [7] is given as 0%; in assay [8] it was 0%; in [9] it was 31%; in [10], 38%; in [11], 0%; in assay [12] it was 0%. In addition, the “%Inh” value in assay [13] came to 0%; in assay [14], 10%; in [15], 0%; in assay [16], 0%; in assay [17], 11%; in assay [18], 9%. For the same compound, the “%Inh” value in [19] stood at 2%; in assay [20] it was 24%.

With `Cn1ccc2ncnc(Oc3ccc(NC(=O)Nc4cnn(C(C)(C)C)c4)c(Cl)c3)c21`, the “%Inh” value in assay [1] amounted to 17%; in [2] it was 3%; in assay [3], 100%; in assay [4], 0%; in assay [5] it was 0%; in assay [6], 3%. In addition, the “%Inh” value in assay [7] is given as 0%; in assay [8], 0%; in assay [9], 3%; in assay [10], 0%; in assay [11], 1%; in assay [12] it was 11%. In addition, the “%Inh” value in assay [13] was determined as 31%; in [14] it was 27%; in assay [15] it was 0%; in assay [16], 0%; in [17], 10%; in assay [18], 21%. Also, the “%Inh” value in assay [19] is 0%; in assay [20] it was 13%.

For the compound `CN1CCN(CCCNc2nccc(-c3c(-c4ccc(F)cc4)nn4cc(C(N)=O)ccc34)n2)CC1` [GW622475], the “%Inh” value is 0% in [1]; 50% in [2]; 12% in assay [3]; 29% in [4]; 6% in assay [5]; 1% in assay [6]. The “%Inh” value came out at 9% in assay [7]; 13% in assay [8]; 0% in assay [9]; 0% in assay [10]; 0% in assay [11]; 0% in [12]. For the same compound, the “%Inh” value turned out to be 10% in [13]; 29% in assay [14]; 14% in assay [15]; 22% in assay [16]; 41% in [17]; 42% in assay [18]. The “%Inh” value in assay [19] was 65%; in [20], 67%.

With `CN(c1ccccc1CNc1nc(Nc2ccc3c(c2)CC(=O)N3)ncc1C(F)(F)F)S(C)(=O)=O`, the “%Inh” value in assay [1] was found to be 32%; in assay [2] it was 0%; in assay [3], 19%; in [4] it was 9%; in [5], 77%; in assay [6] it was 63%. Moreover, the “%Inh” value in assay [7] is 0%; in assay [8] it was 85%; in assay [9] it was 66%; in assay [10], 0%; in assay [11] it was 80%; in [12], 49%. In addition, the “%Inh” value was found to be 61% in [13]; 73% in [14]; 58% in [15]; 0% in assay [16]; 0% in assay [17]; 80% in assay [18]. Further, the “%Inh” value in assay [19] was 51%; in assay [20], 31%.

(Values after paper PMC5540273 (PLoS ONE, 2017).)
